Experimental data as given in PubChem BioAssay (NCATS).
Where “and” joins values, the source holds several entries; their conditions need not be identical. Equal entries are not always repeated. Records with an inconclusive call do not appear. Calls of active or inactive are those of the source. Unless noted, calls come from the whole dose curve; as a rule, active = well fitted curve in the direction sought with a large enough effect; inconclusive = small, poorly fitted or top-dose-only effect, or another doubt; inactive = no such curve, though single readings can be large; an effect the other way counts as inactive or inconclusive.

Legend:
[1] = tested on: UISO; assay: qHTS assay to identify novel small-molecules to repurpose for Merkel cell carcinoma treatment (AID 1296009); settings: MCC and control cell lines, CellTiter-Glo viability, 72 h; series mostly up to 46 µM; note: nearly all actives have a fitted effect of over 60% in size; note: potency is the fitted concentration of half-maximal effect
Summary of the method: (§1)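 Viability readout: ATP luminescence (CellTiter-Glo) after 72 hr drug exposure at 37 degree celsius. Dose-response format was 8 points for NPC and 11 points for MIPE; data normalized to in-plate controls.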

[2] = tested on: WaGa; assay: as above; settings: MCC and control cell lines, CellTiter-Glo viability, 72 h; series mostly up to 46 µM
Summary of the method: as §1

[3] = tested on: C33A; assay: Primary qHTS to identify gynecologic anti-cancer compounds using libraries of approved drugs and bioactive compounds (AID 1345084); settings: Gynecologic cancer cell panel viability, ATPlite luminescence, 48 h; series mostly up to 57.5 µM; note: nearly all actives have a fitted effect of over 55% in size; note: potency is the fitted concentration of half-maximal effect
Summary of the method: (§2)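 Measured: luminescence after ATPlite addition (15 min, RT). Exposure: 48 h, 37 C, 5% CO2.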

[4] = tested on: CAOV3; assay: as above; settings: Gynecologic cancer cell panel viability, ATPlite luminescence, 48 h; series mostly up to 57.5 µM
Summary of the method: as §2

[5] = tested on: CASKI; assay: as above; settings: Gynecologic cancer cell panel viability, ATPlite luminescence, 48 h; series mostly up to 57.5 µM
Summary of the method: as §2

[6] = tested on: Es-2; assay: as above; settings: Gynecologic cancer cell panel viability, ATPlite luminescence, 48 h; series mostly up to 57.5 µM
Summary of the method: as §2

[7] = tested on: HeLa; assay: as above; settings: Gynecologic cancer cell panel viability, ATPlite luminescence, 48 h; series mostly up to 57.5 µM
Summary of the method: as §2

[8] = tested on: Hek293T; assay: as above; settings: Gynecologic cancer cell panel viability, ATPlite luminescence, 48 h, control line for the selectivity index; series mostly up to 57.5 µM
Summary of the method: as §2

[9] = tested on: JEG-3; assay: as above; settings: Gynecologic cancer cell panel viability, ATPlite luminescence, 48 h; series mostly up to 57.5 µM
Summary of the method: as §2

[10] = tested on: PA-1; assay: as above; settings: Gynecologic cancer cell panel viability, ATPlite luminescence, 48 h; series mostly up to 57.5 µM
Summary of the method: as §2

[11] = tested on: SKOV3; assay: as above; settings: Gynecologic cancer cell panel viability, ATPlite luminescence, 48 h; series mostly up to 57.5 µM
Summary of the method: as §2

[12] = tested on: Tov-21-G; assay: as above; settings: Gynecologic cancer cell panel viability, ATPlite luminescence, 48 h; series mostly up to 57.5 µM
Summary of the method: as §2

[13] = tested on: Tov112D; assay: as above; settings: Gynecologic cancer cell panel viability, ATPlite luminescence, 48 h; series mostly up to 57.5 µM
Summary of the method: as §2

[14] = Drug repurposing screens with cells derived from glioblastoma tumor samples (AID 1345199); settings: GBM patient neurospheres viability, ATP luminescence, 48 h; note: nearly all actives have a fitted effect of over 40% in size; note: potency is the fitted concentration of half-maximal effect; for activity, negative = cell killing: % is set by controls: 0 for no effect and ±100 for the full control effect
Summary of the method: (§3)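 Primary testing used CD133+ neurospheres from four GBM patients, seven concentrations, 48 h exposure and ATP-based viability; confirmation added three slower-growing patient lines.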

[15] = tested on: OV90; assay: Primary qHTS to identify gynecologic anti-cancer compounds using libraries of approved drugs and bioactive compounds (AID 1345084); settings: Gynecologic cancer cell panel viability, ATPlite luminescence, 48 h; series mostly up to 57.5 µM; note: nearly all actives have a fitted effect of over 55% in size; note: potency is the fitted concentration of half-maximal effect
Summary of the method: as §2

[16] = tested on: astro; assay: Drug repurposing screens with cells derived from glioblastoma tumor samples (AID 1345199); settings: viability, ATP luminescence, 48 h; series mostly up to 45.9 µM; note: nearly all actives have a fitted effect of over 40% in size; note: potency is the fitted concentration of half-maximal effect; for activity, negative = cell killing: % is set by controls: 0 for no effect and ±100 for the full control effect
Summary of the method: as §3

[17] = qHTS assay to identify inhibitors of the type 1 interferon - major histocompatibility complex class I in skeletal muscle: Counter screen cell viability and HiBit confirmation (AID 1347412); settings: iHSKM muscle cells + IFN-b, HiBiT or CellTiter-Glo, 24 h; note: potency is the fitted concentration of half-maximal effect; nearly all actives have a fitted effect of over 60% in size
Summary of the method: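 Myoblasts (C25cl48, HLA-B HiBiT) seeded in medium without dexamethasone, IFN-b 4 ng/ml added except unstimulated columns; 1 hr later compounds pinned (12-pt 1:3, top 46 uM final). Incubated 24 hrs, lysed 10 min, luminescence measured.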

[18] = molecular target: Nuclear receptor subfamily 1 group I member 2 (Rattus norvegicus) (UniProt Q9R1A7); assay: qHTS assay for small molecule activators of the rat pregnane X receptor (rPXR) signaling pathway (AID 651751; call rule not given here; note: 0% is about no effect); settings: rPXR reporter cells, luciferase (One-Glo), 24 h
[19] = qHTS assay for small molecule activators of the human pregnane X receptor (PXR) signaling pathway (AID 720659; call rule not given here; note: 0% is about no effect)
[20] = at 46 µM (top of the series), tumour line A
[21] = at 45.9 µM (top of the series), tumour line B
[22] = at 45.9 µM (top of the series), tumour line D

Sequence of Nuclear receptor subfamily 1 group I member 2 (Rattus norvegicus) (Q9R1A7 whole entry, looked up): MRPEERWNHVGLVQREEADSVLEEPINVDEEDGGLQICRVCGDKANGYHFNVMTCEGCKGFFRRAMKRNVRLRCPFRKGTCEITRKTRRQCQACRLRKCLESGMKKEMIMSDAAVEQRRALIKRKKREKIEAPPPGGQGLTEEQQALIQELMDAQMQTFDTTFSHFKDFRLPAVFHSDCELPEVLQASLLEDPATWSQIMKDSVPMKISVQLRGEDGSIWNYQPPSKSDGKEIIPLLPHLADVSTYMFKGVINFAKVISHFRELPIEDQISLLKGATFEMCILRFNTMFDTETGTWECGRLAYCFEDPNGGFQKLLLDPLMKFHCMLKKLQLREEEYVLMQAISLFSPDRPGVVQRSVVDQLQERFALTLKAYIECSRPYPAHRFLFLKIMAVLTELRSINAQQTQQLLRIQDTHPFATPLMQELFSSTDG

C=CCN1CC[C@]23CCCC[C@H]2[C@H]1Cc1ccc(O)cc13
active: Potency ([14]; tumour line B) 35.5 µM
inactive: Potency [1] | Potency [2] | Potency [3] | Potency [4] | Potency [5] | Potency [6] | Potency [7] | Potency [8] | Potency [9] | Potency [10] | Potency [11] | Potency [12] | Potency [13] | activity, negative = cell killing [14, 20] 29%

C[C@]12CC[C@H]3[C@@H](CC=C4C[C@@H](O)CC[C@@]43C)[C@@H]1CC[C@@H]2O
active: Potency ([14]; tumour line A) 11.2 µM
inactive: Potency [1] | Potency [2] | Potency [3] | Potency [4] | Potency [5] | Potency [6] | Potency [7] | Potency [8] | Potency [9] | Potency [15] | Potency [10] | Potency [11] | Potency [12] | Potency [13] | activity, negative = cell killing [14, 21] -14.5% | Potency [16]

Cc1ccc([N+](=O)[O-])[c]2c1[O][Hg]2
active: Potency [1] 0.335 µM | Potency [2] 0.335 µM | Potency [3] 4.47 µM | Potency [4] 6.31 µM | Potency [5] 7.94 µM | Potency [6] 5.62 µM | Potency [7] 20 µM | Potency [8] 5.62 µM | Potency [9] 3.55 µM | Potency [15] 12.6 µM | Potency [10] 2.82 µM | Potency [11] 3.98 µM | Potency [12] 2 µM | Potency [13] 5.62 µM | Potency ([17]; HiBiT) 6.25 µM | Potency ([17]; Viability) 14 µM

CCS(=O)(=O)C(C)(C)S(=O)(=O)CC
inactive: Potency [1] | Potency [2] | Potency [3] | Potency [4] | Potency [5] | Potency [6] | Potency [7] | Potency [8] | Potency [9] | Potency [15] | Potency [10] | Potency [11] | Potency [12] | Potency [13] | activity, negative = cell killing [14, 21] -4.87% | activity, negative = cell killing [14, 22] 5.45% | Potency [16]

CC[n+]1c(-c2ccccc2)c2cc(N)ccc2c2ccc(N)cc21
active: Potency [1] 7.5 µM | Potency [2] 0.75 µM | Potency [3] 1.12 µM | Potency [4] 12.6 µM | Potency [5] 20 µM | Potency [15] 14.1 µM | Potency [10] 1.26 µM | Potency [12] 15.8 µM | Potency [13] 1.41 µM | Potency [16] 8.91 µM and 12.6 µM
inactive: max response [18] -4.84% | outcome [19]

Cc1nnc2n1-c1sc(CCC(=O)N3CCOCC3)cc1C(c1ccccc1Cl)=NC2
inactive: Potency [1] | Potency [2] | Potency [3] | Potency [4] | Potency [5] | Potency [6] | Potency [7] | Potency [8] | Potency [9] | Potency [15] | Potency [10] | Potency [11] | Potency [12] | Potency [13] | activity, negative = cell killing [14, 21] -14.3% and -9.87% | activity, negative = cell killing [14, 22] -19.2% and -29.4% | activity, negative = cell killing [14, 20] -18.9% | Potency [16]

ClCc1cccc(Cl)c1
inactive: Potency [1] | Potency [2] | Potency [3] | Potency [5] | Potency [6] | Potency [7] | Potency [8] | Potency [9] | Potency [15] | Potency [10] | Potency [11] | Potency [12] | Potency [13]

CCN(CC)C(C)C(=O)c1ccccc1 (configuration not stated)
inactive: Potency [1] | Potency [2] | Potency [3] | Potency [4] | Potency [5] | Potency [6] | Potency [7] | Potency [8] | Potency [9] | Potency [15] | Potency [10] | Potency [11] | Potency [12] | Potency [13] | activity, negative = cell killing [14, 21] -5.61% | activity, negative = cell killing [14, 22] -24.9% | activity, negative = cell killing [14, 20] -22.4% | Potency [16]

CCCOC(=O)Cc1ccc(OCC(=O)N(CC)CC)c(OC)c1
inactive: Potency [1] | Potency [2] | Potency [3] | Potency [4] | Potency [5] | Potency [6] | Potency [7] | Potency [8] | Potency [9] | Potency [15] | Potency [10] | Potency [12] | Potency [13] | activity, negative = cell killing [14, 21] -0.689% | activity, negative = cell killing [14, 22] -1.94% | activity, negative = cell killing [14, 20] -27.4% | Potency [16]

CCN(CC)CCOC(=O)C(C)(c1ccccc1)c1ccccc1
active: Potency ([14]; tumour line A) 10 µM
inactive: Potency [1] | Potency [2] | Potency [3] | Potency [4] | Potency [5] | Potency [6] | Potency [7] | Potency [8] | Potency [9] | Potency [15] | Potency [10] | Potency [11] | Potency [12] | Potency [13] | activity, negative = cell killing [14, 21] -27.8%

CCOC(=O)c1ncn2c1CN(C)C(=O)c1c(I)cccc1-2
inactive: Potency [1] | Potency [2] | Potency [3] | Potency [4] | Potency [5] | Potency [6] | Potency [7] | Potency [8] | Potency [9] | Potency [15] | Potency [10] | Potency [12] | Potency [13]

CN(C)C(=O)Oc1cc(OC(=O)N(C)C)cc(C(O)CNC(C)(C)C)c1 (configuration not stated)
inactive: Potency [1] | Potency [2] | Potency [3] | Potency [4] | Potency [5] | Potency [6] | Potency [7] | Potency [8] | Potency [9] | Potency [15] | Potency [10] | Potency [11] | Potency [12] | Potency [13] | activity, negative = cell killing ([14]; at 21.2 µM (top of the series), tumour line B) -7.15% | activity, negative = cell killing ([14]; at 21.2 µM (top of the series), tumour line D) -0.819% | activity, negative = cell killing ([14]; at 21.3 µM (top of the series), tumour line A) -13.9%

CC1=C2[C@H]3OC(=O)[C@@H](C)[C@@H]3CC[C@@]2(C)C=CC1=O
inactive: Potency [1] | Potency [2] | Potency [3] | Potency [4] | Potency [5] | Potency [6] | Potency [7] | Potency [8] | Potency [9] | Potency [15] | Potency [10] | Potency [11] | Potency [12] | Potency [13] | activity, negative = cell killing [14, 21] -4.49% | activity, negative = cell killing [14, 22] -15.5% | activity, negative = cell killing [14, 20] -23.4% | Potency [16]
